Test results: PubChem BioAssay AID1852 (Sanford-Burnham Center for Chemical Genomics, 2009)
The campaign covered roughly 2,500 compounds. About 1,100 (44%) were called active. The set was probably picked from earlier hits. Some of the results follow. Unmarked numbers belong to inactive results.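 Rule for the calls: active = inhibition above 50% at 4 µM in the single-point screen; inactive = inhibition of 50% or less.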

Assay: blockers of TNF-a NF-kB luciferase induction – cell-based, HEK293T NF-kB-Luc, luminescence, selectivity assay for NOD1/NOD2 signaling inhibitor project, primary screen (AID 1852)
Details: TNF-a induced, 14 h, at 4 µM, active compounds read high

Row | SMILES | inhibition
1 | CCCCCc1ccc(OCCCC[n+]2ccc(C)cc2)c(CCCCC)c1 | 6.6%
2 | O=S(=O)(c1ccc2c(c1)OCCO2)N1CCN(c2ncnc3sccc23)CC1 | 53.4% (active)
3 | Cc1cccc(N2CCN(C(=O)CCCCCn3c(=S)[nH]c4ccc(N5CCOCC5)cc4c3=O)CC2)c1C | -10.2%
4 | COC(=O)CCS(=O)(=O)c1nc(-c2ccccc2)cc(C(F)(F)F)n1 | 55.5% (active)
5 | O=C(CSc1nnnn1C1CC2CCC1C2)Nc1ccnc2ccccc12 (configuration not stated) | 54.8% (active)
6 | CC(=O)c1ccc(-n2c(C)c(C(C)=O)c3cc(O)ccc32)cc1 | 50.8% (active)
7 | COc1ccc(C2C(O)C(c3c[nH]c4ccccc34)=NN2C(=O)CCl)cc1 (configuration not stated) | 96.7% (active)
8 | Cc1ccc(CS(=O)(=O)c2ccc(C(=O)N3CCN(c4ccccn4)CC3)cc2[N+](=O)[O-])cc1 | 53% (active)
9 | COc1cccc(OCCOc2ccc(/C=C3/SC(=S)NC3=O)cc2)c1 | -114%
10 | COc1ccc(O)c(-c2[nH]ncc2C(=O)c2ccccc2)c1 | 9.4%
11 | Cn1cccc1Cc1nnc(SCC(=O)Nc2cccc(F)c2)n1-c1ccc(F)cc1 | -4.7%
12 | O=C(N/N=C/c1cc(Br)c(Br)s1)c1ccncc1 | 2.7%
13 | Cc1ccc(S(=O)(=O)N2C(=O)/C(=C3\SC(=S)NC3=O)c3ccccc32)cc1 | 82.3% (active)
14 | O=C(NC(=S)N(CCCCO)C1CCCCC1)c1sc2ccccc2c1Cl | 104% (active)
15 | Cc1ccc2c(C)ccc(O)c2n1 | -70.6%
16 | COc1cc(Br)cc(/C=C/c2ccc3cccc(O)c3n2)c1O | 0.4%
17 | CCCCCCCCCCn1c2c(c(=N)c3c1CCC3)CCC2 | 78.4% (active)
18 | O=C(Nc1nnc(-c2cccs2)o1)c1cccc(C(F)(F)F)c1 | 100% (active)
19 | Cc1onc(-c2c(F)cccc2Cl)c1C(=O)Nc1nnc(C(F)(F)F)s1 | 48.9%
20 | CCOc1ccc(-c2csc3ncn(-c4ccc(OC)cc4)c(=O)c23)cc1 | 44%
21 | Cc1cc(C)c(C(=O)/C=C/c2ccc(C(C)C)cc2)c(=O)[nH]1 | 72.7% (active)
22 | Cc1ccc(C(=O)NC(=S)N(C)C2CCCCC2)cc1Br | 106% (active)
23 | Cc1ncoc1C(=O)NC1CCCc2c1cnn2-c1ccc(C(C)(C)C)cc1 (configuration not stated) | 74.7% (active)

Row | SMILES | inhibition
24 | COc1ccc(OC)c(Nc2nc(N)nc(CCl)n2)c1 | 54.9% (active)
25 | COc1ccc(Nc2nc(C(=O)N3CCc4ccccc4C3)cs2)cc1 | 20.3%
26 | O=C(Nc1ccccc1C(=O)O)c1cc(S(=O)(=O)N2CCCCC2)c(Cl)cc1Cl | 61% (active)
27 | O=C(c1[nH]nc2c1CCc1ccccc1-2)N1CCN(Cc2ccc3c(c2)OCO3)CC1 | 45.6%
28 | COC(=O)c1ccc(CSc2nc3ccccc3c(=O)n2Cc2ccco2)o1 | 6.3%
29 | CCCOC(=O)c1ccc(Oc2cn[nH]c2-c2ccc(O)cc2O)cc1 | 17.1%
30 | O=C(Nc1nnc(S(=O)(=O)N2CCCCCC2)s1)c1ccc(Cl)cc1 | -43%
31 | O=C(Cc1ccc(Br)cc1)Nc1ncc([N+](=O)[O-])s1 | 23.8%
32 | COC(=O)/C(=C\c1cc(OC)c(OC)c(OC)c1)c1nc2ccccc2[nH]1 | -13.3%
33 | COc1ccc(-c2c[n+]3c(n2-c2ccc(C)cc2)CCCCC3)cc1 | 50.3% (active)
34 | CCCCCCc1cc2cc(S(=O)(=O)c3ccc(Cl)cc3)c(=O)oc2cc1O | 65.1% (active)
35 | CCc1ccc(-c2cc(C)no2)cc1S(=O)(=O)NCCCN1CCN(c2ccccc2)CC1 | 28.3%
36 | CCOC(=O)C1=C(C)N=c2s/c(=C/c3cccc([N+](=O)[O-])c3O)c(=O)n2C1c1ccccc1 (configuration not stated) | 74.5% (active)
37 | Cc1ccccc1C(=O)N1CCN(c2ccc(NC(=O)c3ccc4c(c3)OCCO4)cc2)CC1 | -3.1%
38 | COc1cc(/C=C2\CC(C(C)(C)C)C/C(=C\c3cc(OC)c(OC)c(OC)c3)C2=O)cc(OC)c1OC (configuration not stated) | 87.2% (active)
39 | COc1cc2c(cc1OC)C(c1ccc(-c3cc(Cl)ccc3Cl)o1)=NCC2 | 26.5%
40 | COc1ccc(-c2cc(C(=O)NCCCN3CCOCC3)on2)cc1OC | 6%
41 | O=[N+]([O-])c1ccc(O)c(/C=N/NC(=S)Nc2ccc(Cl)cc2Cl)c1 | 105% (active)
42 | Cn1nc([N+](=O)[O-])nc1Sc1cccc2cccnc12 | 31.7%
43 | CC(C)Cn1c(N)c(C(=O)CSc2ccc3c(c2)OCCO3)c(=O)n(C)c1=O | 82.1% (active)
44 | O=C(Nc1ccc(F)cc1)Nc1ccc(N2CCCC2)c(S(=O)(=O)Nc2ccccc2Cl)c1 | 35.1%
45 | COC(CNC(=O)c1c[nH]c2ccc(S(=O)(=O)N3CCOCC3)cc2c1=O)OC | 9.8%
46 | Cc1ccccc1NC(=O)C1CCN(c2cc(-c3ccccc3)nc3ncnn23)CC1 | 46%

Row | SMILES | inhibition
47 | C=CCn1c(C)c(/C=C/c2cc[n+](C)cc2)c2ccccc21 | 12%
48 | COc1ccc2c(c1)-c1c(ssc1=S)C(C)(C)N2 | 92.8% (active)
49 | CCCCCCc1cc2cc(C(=O)OCC)c(=O)oc2cc1O | 9.4%
50 | O=c1cc(-c2ccccc2)nc2c(-c3ccccc3)c(C(F)(F)F)[nH]n12 | 73.9% (active)
51 | Cc1ccc(-n2nc3c(=O)n(C(C)C(=O)NCCC4=CCCCC4)nc(C)c3c2C)cc1 (configuration not stated) | 54.3% (active)
52 | COc1cccc(C(=O)Nc2ccc(Oc3cccc(C(F)(F)F)c3)nc2)c1 | 53.3% (active)
53 | O=C(NC1CCCCC1)C(c1cccnc1)N(C(=O)CCl)c1cccc(Cl)c1 (configuration not stated) | 75.7% (active)
54 | CCOc1ccc(NC(=O)C2CCCN(S(=O)(=O)c3c(C)noc3C)C2)cc1 (configuration not stated) | 49.2%
55 | Oc1c(C(c2ccc(Cl)cc2)N2CCCC2)cc(Cl)c2cccnc12 (configuration not stated) | 20%
56 | COc1ccc(-c2nnc(Sc3nc4ccccc4o3)c3ccccc23)cc1 | -25.6%
57 | COc1ccccc1N1CCN(c2ncc(C(=O)N3CCN(c4cccc(Cl)c4)CC3)c3ccccc23)CC1 | 21.9%
58 | O=C(CCC(=O)N1CCOc2ccccc21)NCc1ccccn1 | 18.7%
59 | O=C(Nc1ccc2oc(-c3cccnc3)nc2c1)c1ccc([N+](=O)[O-])o1 | 43.1%
60 | Cc1ccc(-c2nn(-c3ccccc3)cc2/C=N/NC(=O)c2ccc(Br)o2)cc1 | 95.5% (active)
61 | CC1CCCCN1S(=O)(=O)c1ccc(C(=O)Nc2nnc(-c3ccccc3Cl)o2)cc1 (configuration not stated) | 97.2% (active)
62 | CC(C)NC(=S)NC(c1ccccc1)(c1ccccc1)c1ccccc1 | 19.3%
63 | CCOC(=O)c1csc(Nc2nc3ccc(F)cc3s2)n1 | 106% (active)
64 | N#Cc1ccc(C(=O)Nc2nc(-c3cccs3)c(C(=O)C(F)(F)F)s2)cc1 | 70% (active)
65 | O=C(N/N=C/c1ccc[nH]1)c1cc(-c2ccc(Cl)cc2)nc2ccccc12 | 3.4%
66 | Cc1c(C(=O)N/N=C/c2c(O)ccc3ccccc23)nnn1-c1nonc1N | 89% (active)
67 | O=C(NCc1ccccc1)c1ccc(C2SCC(=O)N2Cc2ccccc2)cc1 (configuration not stated) | 33.1%
68 | O=C(Nc1ccccc1C(=O)O)c1cc(S(=O)(=O)Nc2ccccc2)ccc1Cl | 58.9% (active)
69 | COc1cc(/C=C(/C(=O)c2cccs2)c2nc3ccccc3[nH]2)ccc1O | 31.5%

Row | SMILES | inhibition
70 | Cc1ccc(OCCN2CCN(c3ncnc4sc(C)c(C)c34)CC2)cc1 | 63% (active)
71 | COC(=O)c1ccc(NC(=O)c2nc(S(=O)(=O)Cc3cccc(C)c3)ncc2Cl)cc1 | 47.3%
72 | COc1ccc(-c2csc3ncnc(NCCN4CCOCC4)c23)cc1 | 89.9% (active)
73 | COc1ccc(CC(=O)Nc2cccc(-c3nnc(-c4ccc(C)cc4)o3)c2)cc1OC | 77.2% (active)
74 | COc1ccc(Oc2ccccc2/C=N/O)cc1 | 81.6% (active)
75 | Cc1sc2nc(SCc3ccc(C(=O)O)cc3)n(Cc3ccco3)c(=O)c2c1C | 74.6% (active)
76 | COc1ccc(-c2nc(CN3CCN(c4ncnc5ccccc45)CC3)c(C)o2)c(OC)c1 | 23.9%
77 | O=c1cc(CSc2ccc(Cl)cc2)nc(-c2ccccn2)[nH]1 | 102% (active)
78 | COc1cc(/C=C2\CCC/C(=C\c3ccc(O)c(OC)c3)C2=O)ccc1O | 9.3%
79 | O=C(CSc1cccc2cccnc12)Nc1ccc(S(=O)(=O)N2CCOCC2)cc1 | 104% (active)
80 | COc1cccc(NS(=O)(=O)c2ccc3c(c2)CCN3C(C)=O)c1 | 41.6%
81 | Fc1cccc(NC(=S)NNc2c3ccccc3nc3ccccc23)c1 | 20.7%
82 | O=C(O)CCn1cc(/C=C\C(=O)c2ccc(Cl)cc2)c(-c2cccc(Br)c2)n1 | 77.2% (active)
83 | C=CC[n+]1c(-c2ccc(C)cc2)csc1Nc1ccc(NC(C)=O)cc1 | 99.4% (active)
84 | O=C(COc1ccc(Cl)cc1)Nc1nc(-c2ccc(S(=O)(=O)N3CCOCC3)cc2)cs1 | 26.4%
85 | CCS(=O)(=O)c1nnnn1-c1ccccc1S(C)(=O)=O | 43.2%
86 | CCN(CC)S(=O)(=O)c1ccc2[nH]cc(C(=O)NCCC3=CCCCC3)c(=O)c2c1 | 38.4%
87 | Cc1cc(NC(=O)CCS(=O)(=O)c2nc(-c3ccccc3)cc(C(F)(F)F)n2)no1 | 46.7%
88 | CN1C(=O)C(C)(C)c2cc(S(=O)(=O)N3CCN(c4ccccc4)CC3)ccc21 | 16%
89 | CCOC(=O)c1cc(C(=O)Nc2ccc(S(=O)(=O)Nc3ccc(OC)cc3)cc2)nn1C | 18.6%
90 | CN(Cc1ccccc1)C1=CC(=[N+]2CCCCC2)CC(C)(C)C1 | 58.1% (active)
91 | CN(C)/C=C/c1c([N+](=O)[O-])c2ccc(O)cc2n1-c1ccccc1 | 83.5% (active)
92 | Cn1nccc1C(=O)N1CCN(c2ccccc2F)CC1 | -23.6%
